This passage reports growth inhibition results from PubChem BioAssay (NCI).

Assay [1] in a line: NCI Yeast Anticancer Drug Screen. Data for the rad50 strain (AID 155).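 Further: 0% = growth of vehicle-only cultures of the same strain.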 As to conditions: S. cerevisiae rad50 strain growth inhibition, hits give high values. The procedure, abridged:
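Yeast carrying a defined DNA repair defect were exposed to test compounds, and growth was compared with vehicle-treated controls to give percent inhibition.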

A short description of assay [2]: NCI Yeast Anticancer Drug Screen. Data for the mec2-1 strain (AID 157). The note with it: S. cerevisiae mec2-1 strain, hits give high values. The gist of the method: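 Test agents were screened against the mec2-1 yeast strain, with defined DNA repair or cell cycle alteration. Growth was scored as inhibition against vehicle-only controls.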
A short description of assay [3]: NCI Yeast Anticancer Drug Screen. Data for the sgs1 mgt1 strain (AID 161).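 Further: 0% = growth of cultures given vehicle only.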 As to conditions: S. cerevisiae sgs1 mgt1 strain, hits give high values. The gist of the method: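 Test agents were incubated with a DNA-repair-mutant yeast strain. Growth was then read and compared against vehicle-treated controls.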
Assay [4] in a line: NCI Yeast Anticancer Drug Screen. Data for the cln2 rad14 strain (AID 165).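 Further: 0% = growth equal to vehicle treated cultures.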 The note with it: S. cerevisiae cln2 rad14 strain, hits give high values. The gist of the method:
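Growth of compound-exposed yeast (cln2 rad14 genotype) measured and expressed as inhibition relative to vehicle.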

Assay [5] can be described thus: NCI Yeast Anticancer Drug Screen. Data for the bub3 strain (AID 167). The note with it: S. cerevisiae bub3 mutant strain, hits give high values. The procedure, abridged:
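Compounds were applied to a genetically altered yeast strain carrying a cell-cycle control defect. Growth inhibition was scored against vehicle-treated controls.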

A short description of assay [6]: NCI Yeast Anticancer Drug Screen. Data for the mlh1 rad18 strain (AID 175). The note with it: S. cerevisiae mlh1 rad18 strain growth inhibition, hits give high values. The procedure, abridged: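 In this whole-cell yeast screen, a strain with altered DNA damage repair is challenged with compound, and its growth is measured against matched vehicle-treated controls.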

Setting [7] is: at 5.0 µM (retest, dose inferred, filed as 0.5).
Where [8] appears, read: at 50.0 µM (retest, dose inferred, filed as 5.0).

About 79,000 compounds went through this panel and 15% of them were active in at least one assay; those are over-represented in the sample as a whole. A number with no mark means an inactive call. Active and inactive are the calls of the source. No stated cut-off is given here; in the data, active means growth inhibition above about 70%; inactive means the rest.

`CC12CC[C@@H](C(C)(C)O)C1[C@@H](O)CC1(C)C2CCC2[C@@]3(C)CC[C@H](O)C(C)(C)C3C(O)C[C@]21C` (some centres not stated): the growth inhibition in assay [1] (setting [7]) is 17%; in assay [1] (setting [8]) it was 98% (active); in assay [1] (at 50.0 µM) it was 90% (active); in assay [2] (setting [7]), 19%; in assay [2] (setting [8]) it was 99% (active); in assay [2] (at 50.0 µM) it was 92.5% (active). For the same molecule, the growth inhibition in assay [3] (setting [7]) was 9%; in assay [3] (setting [8]) it was 98% (active); in assay [3] (at 50.0 µM), 92.3% (active); in assay [4] (setting [7]), 17%; in assay [4] (setting [8]), 98% (active); in assay [4] (at 50.0 µM), 91.4% (active). In addition, the growth inhibition in assay [5] (setting [7]) is 15%; in assay [5] (setting [8]), 98% (active); in assay [5] (at 50.0 µM), 91.8% (active); in assay [6] (setting [7]), 41%; in assay [6] (setting [8]) it was 98% (active); in assay [6] (at 50.0 µM), 91.8% (active).

With `CS(=O)(=O)OCC(COS(C)(=O)=O)C(c1ccccc1)c1ccccc1Br` (configuration not stated), the growth inhibition in assay [1] (setting [7]) was 12%; in assay [1] (setting [8]) it was 34%; in assay [1] (at 50.0 µM), 28.4%; in assay [2] (setting [7]), 7%; in assay [2] (setting [8]) it was 29%; in assay [2] (at 50.0 µM), 36%. The growth inhibition was 14% in assay [3] (setting [7]); 47% in assay [3] (setting [8]); 37.1% in assay [3] (at 50.0 µM); 16% in assay [4] (setting [7]); 44% in assay [4] (setting [8]); 13.1% in assay [4] (at 50.0 µM). Besides, the growth inhibition in assay [5] (setting [7]) is -1%; in assay [5] (setting [8]) it was 16%; in assay [5] (at 50.0 µM) it was 5.4%; in assay [6] (setting [7]), 7%; in assay [6] (setting [8]) it was 51%; in assay [6] (at 50.0 µM), 56.2%.

For `C/C(O)=C(/C=N/C(=S)Nc1ccc(S(N)(=O)=O)cc1)C(=O)Nc1ccccc1C`, the growth inhibition is 0% in assay [1] (setting [7]); 18% in assay [1] (setting [8]); 79.7% (active) in assay [1] (at 50.0 µM); -10% in assay [2] (setting [7]); -4% in assay [2] (setting [8]); 81.7% (active) in assay [2] (at 50.0 µM). Also, the growth inhibition in assay [3] (setting [7]) was -5%; in assay [3] (setting [8]) it was -2%; in assay [3] (at 50.0 µM), 68.8%; in assay [4] (setting [7]), -14%; in assay [4] (setting [8]), 6%; in assay [4] (at 50.0 µM), 81.3% (active). Besides, the growth inhibition in assay [5] (setting [7]) was -13%; in assay [5] (setting [8]), -6%; in assay [5] (at 50.0 µM) it was 67.5%; in assay [6] (setting [7]) it was 3%; in assay [6] (setting [8]), -15%; in assay [6] (at 50.0 µM), 89.4% (active).

With `c1ccc(CC(Nc2cccnc2)c2ccccc2)cc1` (configuration not stated), the growth inhibition in assay [1] (setting [7]) was 6%; in assay [1] (setting [8]), 56%; in assay [1] (at 50.0 µM) it was 74.5% (active); in assay [2] (setting [7]), -13%; in assay [2] (setting [8]), 24%; in assay [2] (at 50.0 µM), 22.6%. For the same molecule, the growth inhibition is -2% in assay [3] (setting [7]); 74% (active) in assay [3] (setting [8]); 74.1% (active) in assay [3] (at 50.0 µM); -1% in assay [4] (setting [7]); 28% in assay [4] (setting [8]); 21.9% in assay [4] (at 50.0 µM). Also, the growth inhibition in assay [5] (setting [7]) is 24%; in assay [5] (setting [8]) it was 40%; in assay [5] (at 50.0 µM), 56.1%; in assay [6] (setting [7]), 1%; in assay [6] (setting [8]), 60%; in assay [6] (at 50.0 µM) it was 75.3% (active).

For the molecule `CCCCCCC/C=C\C(=O)O`, the growth inhibition in assay [1] (setting [7]) was 0%; in assay [1] (setting [8]), 13%; in assay [1] (at 50.0 µM) it was 35.5%; in assay [2] (setting [7]) it was 4%; in assay [2] (setting [8]) it was 32%; in assay [2] (at 50.0 µM), 17.9%. The growth inhibition in assay [3] (setting [7]) was 1%; in assay [3] (setting [8]), 38%; in assay [3] (at 50.0 µM), 33.6%; in assay [4] (setting [7]) it was 4%; in assay [4] (setting [8]) it was 25%; in assay [4] (at 50.0 µM), 38.9%. The growth inhibition was 5% in assay [5] (setting [7]); 23% in assay [5] (setting [8]); 6.4% in assay [5] (at 50.0 µM); 1% in assay [6] (setting [7]); 36% in assay [6] (setting [8]); 74.5% (active) in assay [6] (at 50.0 µM).

Turning to `CC(=O)c1c(O)ccc2nc3ccccc3nc12`, the growth inhibition is 11% in assay [1] (setting [7]); 87% (active) in assay [1] (setting [8]); 94% (active) in assay [1] (at 50.0 µM); 20% in assay [2] (setting [7]); 92% (active) in assay [2] (setting [8]); 91.5% (active) in assay [2] (at 50.0 µM). Further, the growth inhibition in assay [3] (setting [7]) is 14%; in assay [3] (setting [8]), 89% (active); in assay [3] (at 50.0 µM), 82.6% (active); in assay [4] (setting [7]) it was 12%; in assay [4] (setting [8]), 86% (active); in assay [4] (at 50.0 µM) it was 82.8% (active). In addition, the growth inhibition is 22% in assay [5] (setting [7]); 85% (active) in assay [5] (setting [8]); 92% (active) in assay [5] (at 50.0 µM); 39% in assay [6] (setting [7]); 91% (active) in assay [6] (setting [8]); 94.5% (active) in assay [6] (at 50.0 µM).

With `COc1ccc(NC(=O)C(Cc2ccccc2)NC(C)=O)cc1` (configuration not stated), the growth inhibition in assay [1] (setting [7]) was 9%; in assay [1] (setting [8]), 7%; in assay [1] (at 50.0 µM), 48.6%; in assay [2] (setting [7]), 1%; in assay [2] (setting [8]), -9%; in assay [2] (at 50.0 µM) it was -5.75%. The growth inhibition in assay [3] (setting [7]) was -12%; in assay [3] (setting [8]), -14%; in assay [3] (at 50.0 µM) it was 3.15%; in assay [4] (setting [7]) it was -5%; in assay [4] (setting [8]), 1%; in assay [4] (at 50.0 µM) it was -55.5%. Besides, the growth inhibition in assay [5] (setting [7]) is -4%; in assay [5] (setting [8]), -2%; in assay [5] (at 50.0 µM), 9.7%; in assay [6] (setting [7]), -1%; in assay [6] (setting [8]) it was -25%; in assay [6] (at 50.0 µM), 6.2%.

As for `Cc1cc(Nc2ccc(O)c(CN3CCN(Cc4cc(Nc5cc(C)nc(N)n5)ccc4O)CC3)c2)nc(N)n1`, the growth inhibition in assay [1] (setting [7]) was 8%; in assay [1] (setting [8]), 95% (active); in assay [1] (at 50.0 µM), 97.5% (active); in assay [2] (setting [7]) it was 6%; in assay [2] (setting [8]) it was 96% (active); in assay [2] (at 50.0 µM), 96.9% (active). The growth inhibition in assay [3] (setting [7]) is 5%; in assay [3] (setting [8]), 96% (active); in assay [3] (at 50.0 µM), 97.5% (active); in assay [4] (setting [7]) it was 12%; in assay [4] (setting [8]), 94% (active); in assay [4] (at 50.0 µM) it was 89.7% (active). Besides, the growth inhibition in assay [5] (setting [7]) is 9%; in assay [5] (setting [8]), 95% (active); in assay [5] (at 50.0 µM), 95.4% (active); in assay [6] (setting [7]) it was 7%; in assay [6] (setting [8]), 97% (active); in assay [6] (at 50.0 µM), 97.5% (active).

On to `C=C(C)C(CC=C(C)C)Cc1c(O)cc(OC)c2c1OC(c1ccc(O)cc1O)C(O)C2=O` (configuration not stated), for which the growth inhibition in assay [1] (setting [7]) is 29%; in assay [1] (setting [8]), 22%; in assay [1] (at 50.0 µM), 34.1%; in assay [2] (setting [7]), 27%; in assay [2] (setting [8]), 28%; in assay [2] (at 50.0 µM), 23.4%. The growth inhibition is -23% in assay [3] (setting [7]); 42% in assay [3] (setting [8]); 55.2% in assay [3] (at 50.0 µM); 19% in assay [4] (setting [7]); 32% in assay [4] (setting [8]); 43.9% in assay [4] (at 50.0 µM). Also, the growth inhibition in assay [5] (setting [7]) was -5%; in assay [5] (setting [8]), 38%; in assay [5] (at 50.0 µM), 57%; in assay [6] (setting [7]), 24%; in assay [6] (setting [8]), 23%; in assay [6] (at 50.0 µM), 85.3% (active).
